Assay results published in PubChem BioAssay (EPA / NIEHS).
Calls of active or inactive are those of the source. The calls were made as follows: active = hit-call score of the fitted dose curve at least 0.9, where 1 is the maximum; inactive = score below 0.9.

Columns and labels:
Settings in all cases: mRNA level, 48 h; actives raise or lower the signal
[1] = read-out: growth arrest and DNA damage 45 (GADD45A), GADD45A (gene 1647); assay: LTEA_HepaRG_GADD45A: Life Technologies and Expression Analysis (LTEA) Assay for growth arrest and DNA damage 45 (GADD45A) using HepaRG (AID 2283458)
Outline: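 HepaRG, 48 h exposure, 8 conc. (top 100 uM, half-log steps), 0.5% DMSO vehicle, duplicates. Read-out: qRT-PCR mRNA level, housekeeping-normalized (ACTB/GAPDH/POLR2A). Curves fit bidirectionally vs DMSO baseline.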

[2] = read-out: Forkhead box O3 (FOXO3), FOXO3 (gene 2309); assay: LTEA_HepaRG_FOXO3: Life Technologies and Expression Analysis (LTEA) Assay for Forkhead box O3 (FOXO3) using HepaRG (AID 2283459)
Outline: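 qRT-PCR readout of FOXO3 transcript, normalized to three housekeeping genes (ACTB, GAPDH, POLR2A); gain or loss fitted against 0.5% DMSO vehicle. HepaRG cells, 48 h chemical exposure, 8-point half-log series, top 100 uM.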

[3] = read-out: ABC Transporter (ABCB1), ABCB1 (gene 5243); assay: LTEA_HepaRG_ABCB1: Life Technologies and Expression Analysis (LTEA) Assay for ABC Transporter (ABCB1) using HepaRG (AID 2283460)
Outline: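 HepaRG, 48 h exposure, 8-pt half-log series from 100 uM, 0.5% DMSO vehicle, duplicates. Readout: ABCB1 transcript by Fluidigm TaqMan qRT-PCR, housekeeping-normalized; bidirectional curve fit vs DMSO baseline.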

[4] = read-out: growth arrest and DNA damage 45 (GADD45B), GADD45B (gene 4616); assay: LTEA_HepaRG_GADD45B: Life Technologies and Expression Analysis (LTEA) Assay for growth arrest and DNA damage 45 (GADD45B) using HepaRG (AID 2283461)
Outline: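 qRT-PCR read-out (Fluidigm TaqMan, housekeeping-normalized) of mRNA change in human HepaRG cells after 48 h chemical exposure; 8-point curve, top 100 uM, half-log steps, 0.5% DMSO vehicle; gain or loss fitted relative to DMSO baseline.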

[5] = read-out: ABC Transporter (ABCC3), ABCC3 (gene 8714); assay: LTEA_HepaRG_ABCC3: Life Technologies and Expression Analysis (LTEA) Assay for ABC Transporter (ABCC3) using HepaRG (AID 2283462)
Outline: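 qRT-PCR read-out of ABCC3 transcript, normalized to three housekeeping genes (ACTB, GAPDH, POLR2A), after 48 h chemical exposure of human HepaRG cells. Eight half-log concentrations, highest 100 uM, in 0.5% DMSO; gain or loss fitted relative to DMSO baseline.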

[6] = read-out: ABC Transporter (ABCB11), ABCB11 (gene 8647); assay: LTEA_HepaRG_ABCB11: Life Technologies and Expression Analysis (LTEA) Assay for ABC Transporter (ABCB11) using HepaRG (AID 2283463)
Outline: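 HepaRG, 48 h exposure, 8-pt half-log CRC top 100 uM, 0.5% DMSO vehicle, duplicates. Readout: TaqMan qRT-PCR of ABCB11 mRNA, housekeeping-normalized (ACTB/GAPDH/POLR2A). Bidirectional fit vs DMSO baseline.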

[7] = read-out: ABC Transporter (ABCC2), ABCC2 (gene 1244); assay: LTEA_HepaRG_ABCC2: Life Technologies and Expression Analysis (LTEA) Assay for ABC Transporter (ABCC2) using HepaRG (AID 2283464)
Outline: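 qRT-PCR (TaqMan, Fluidigm array) read-out of ABCC2 mRNA, normalized to three housekeeping genes. Differentiated HepaRG cells were treated 48 h in serum-free induction medium with 8-point half-log series from 100 uM in 0.5% DMSO; curves fitted bidirectionally relative to DMSO.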

[8] = read-out: Broad substrate specificity ATP-binding cassette transporter ABCG2 (Homo sapiens) (UniProt Q9UNQ0); assay: LTEA_HepaRG_ABCG2: Life Technologies and Expression Analysis (LTEA) Assay for ABC Transporter (ABCG2) using HepaRG (AID 2283465)
Outline: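 HepaRG, 48 h exposure, 8-pt half-log series from 100 uM, 0.5% DMSO vehicle, duplicates. Readout: ABCG2 transcript by qRT-PCR (Fluidigm array), housekeeping-normalized; bidirectional curve fit relative to DMSO baseline.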

[9] = read-out: ATP-citrate lyase (ACLY), ACLY (gene 47); assay: LTEA_HepaRG_ACLY: Life Technologies and Expression Analysis (LTEA) Assay for ATP-citrate lyase (ACLY) using HepaRG (AID 2283466)
Outline: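 qRT-PCR readout of ACLY transcript after 48 h chemical treatment of HepaRG cells; expression normalized to three housekeeping genes. Eight-point half-log series, highest 100 uM, 0.5% DMSO vehicle. Gain or loss fitted against DMSO baseline.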

[10] = read-out: Peroxisomal acyl-coenzyme A oxidase 1 (ACOX1) gene, ACOX1 (gene 51); assay: LTEA_HepaRG_ACOX1: Life Technologies and Expression Analysis (LTEA) Assay for Peroxisomal acyl-coenzyme A oxidase 1 (ACOX1) gene using HepaRG (AID 2283467)
Outline: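 HepaRG, 48 h chemical exposure, 8-pt half-log series from 100 uM top, 0.5% DMSO vehicle, duplicates. Readout: ACOX1 mRNA by Fluidigm qRT-PCR, housekeeping-normalized; bidirectional fit vs DMSO baseline.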

[11] = read-out: Bcl-2 (BAD) gene, BAD (gene 572); assay: LTEA_HepaRG_BAD: Life Technologies and Expression Analysis (LTEA) Assay for Bcl-2 (BAD) gene using HepaRG (AID 2283469)
Outline: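 HepaRG, 48 h exposure, 8-pt half-log curve from 100 uM in 0.5% DMSO, duplicates. Readout: TaqMan qRT-PCR for BAD mRNA, housekeeping-normalised (ACTB/GAPDH/POLR2A); gain or loss fitted against DMSO baseline.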

[12] = read-out: adenosine kinase (ADK) gene, ADK (gene 132); assay: LTEA_HepaRG_ADK: Life Technologies and Expression Analysis (LTEA) Assay for adenosine kinase (ADK) gene using HepaRG (AID 2283471)
Outline: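 HepaRG (human liver), 48 h chemical exposure, 8-pt half-log series, top 100 uM, 0.5% DMSO vehicle. Readout: ADK mRNA by qRT-PCR vs housekeeping genes; bidirectional curve fit relative to DMSO baseline.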

[13] = read-out: Alpha-fetoprotein (AFP) gene, AFP (gene 174); assay: LTEA_HepaRG_AFP: Life Technologies and Expression Analysis (LTEA) Assay for Alpha-fetoprotein (AFP) gene using HepaRG (AID 2283472)
Outline: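 qRT-PCR (Fluidigm TaqMan) readout of AFP transcript, normalized to three housekeeping genes, fitted bidirectionally against 0.5% DMSO baseline. HepaRG cells received chemicals for 48 h in serum-free induction medium, top concentration 100 uM, half-log steps.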

BCL2L11 (gene 10018) = assay: LTEA_HepaRG_BCL2L11: Life Technologies and Expression Analysis (LTEA) Assay for Bcl-2 (BCL2L11) gene using HepaRG (AID 2283473)
Outline: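 HepaRG, 48 h exposure, 8-pt half-log series from 100 uM in 0.5% DMSO, duplicates; qRT-PCR (Fluidigm TaqMan) for BCL2L11, housekeeping-normalized; bidirectional curve fit relative to DMSO baseline.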

[14] = read-out: Apolipoprotein A-V (APOA5) gene, APOA5 (gene 116519); assay: LTEA_HepaRG_APOA5: Life Technologies and Expression Analysis (LTEA) Assay for Apolipoprotein A-V (APOA5) gene using HepaRG (AID 2283474)
Outline: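 HepaRG, 48 h chemical exposure in serum-free induction medium, 8-pt half-log series (top 100 uM), 0.5% DMSO vehicle, duplicates. Readout: APOA5 mRNA by qRT-PCR, housekeeping-normalized; bidirectional fit vs DMSO baseline.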

[15] = read-out: Apoptosis regulator Bcl-2 (Homo sapiens) (UniProt P10415); assay: LTEA_HepaRG_BCL2: Life Technologies and Expression Analysis (LTEA) Assay for Bcl-2 gene using HepaRG (AID 2283475)
Outline: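 qRT-PCR read-out (Fluidigm TaqMan) of BCL2 transcript, normalised to three housekeeping genes, after 48 h chemical exposure of HepaRG cells; 8-point half-log series, top 100 uM, 0.5% DMSO vehicle. Gain or loss of signal fitted relative to DMSO baseline.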

[16] = read-out: Bcl-2 (BID) gene, BID (gene 637); assay: LTEA_HepaRG_BID: Life Technologies and Expression Analysis (LTEA) Assay for Bcl-2 (BID) gene using HepaRG (AID 2283476)
Outline: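 HepaRG, 48 h exposure, 8-pt half-log series, top 100 uM, 0.5% DMSO vehicle, duplicates. Readout: BID mRNA by TaqMan qRT-PCR; housekeeping-normalized; bidirectional curve fit vs DMSO baseline.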

Caspase-3 (Homo sapiens) = Caspase-3 (Homo sapiens) (UniProt P42574); assay: LTEA_HepaRG_CASP3: Life Technologies and Expression Analysis (LTEA) Assay for cysteine-aspartic acid protease (CASP3) using HepaRG (AID 2283477)
Chain of Caspase-3 (Homo sapiens) (P42574 whole entry, looked up): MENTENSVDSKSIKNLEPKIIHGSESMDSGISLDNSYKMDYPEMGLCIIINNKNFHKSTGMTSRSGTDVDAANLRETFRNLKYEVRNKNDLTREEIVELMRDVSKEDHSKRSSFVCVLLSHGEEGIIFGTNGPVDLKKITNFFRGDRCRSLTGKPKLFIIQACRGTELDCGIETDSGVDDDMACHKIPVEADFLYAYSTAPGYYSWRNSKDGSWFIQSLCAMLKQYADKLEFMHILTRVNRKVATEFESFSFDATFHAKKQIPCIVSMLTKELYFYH
Outline: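 HepaRG, 48 h exposure, 8 conc. (top 100 uM, half-log steps, duplicate), 0.5% DMSO vehicle; qRT-PCR of CASP3 transcript, housekeeping-normalised (ACTB/GAPDH/POLR2A); bidirectional curve fit vs DMSO baseline.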

[17] = read-out: Bcl-2 (BAX) gene, BAX (gene 581); assay: LTEA_HepaRG_BAX: Life Technologies and Expression Analysis (LTEA) Assay for Bcl-2 (BAX) gene using HepaRG (AID 2283470)
Outline: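 qRT-PCR read-out of BAX mRNA, normalized to three housekeeping genes, after 48 h chemical exposure of human HepaRG cells in serum-free induction medium; eight-point half-log series, top 100 uM, 0.5% DMSO vehicle; bidirectional fit versus DMSO.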

Measured: AC50

Chain of Broad substrate specificity ATP-binding cassette transporter ABCG2 (Homo sapiens) (Q9UNQ0 whole entry, looked up): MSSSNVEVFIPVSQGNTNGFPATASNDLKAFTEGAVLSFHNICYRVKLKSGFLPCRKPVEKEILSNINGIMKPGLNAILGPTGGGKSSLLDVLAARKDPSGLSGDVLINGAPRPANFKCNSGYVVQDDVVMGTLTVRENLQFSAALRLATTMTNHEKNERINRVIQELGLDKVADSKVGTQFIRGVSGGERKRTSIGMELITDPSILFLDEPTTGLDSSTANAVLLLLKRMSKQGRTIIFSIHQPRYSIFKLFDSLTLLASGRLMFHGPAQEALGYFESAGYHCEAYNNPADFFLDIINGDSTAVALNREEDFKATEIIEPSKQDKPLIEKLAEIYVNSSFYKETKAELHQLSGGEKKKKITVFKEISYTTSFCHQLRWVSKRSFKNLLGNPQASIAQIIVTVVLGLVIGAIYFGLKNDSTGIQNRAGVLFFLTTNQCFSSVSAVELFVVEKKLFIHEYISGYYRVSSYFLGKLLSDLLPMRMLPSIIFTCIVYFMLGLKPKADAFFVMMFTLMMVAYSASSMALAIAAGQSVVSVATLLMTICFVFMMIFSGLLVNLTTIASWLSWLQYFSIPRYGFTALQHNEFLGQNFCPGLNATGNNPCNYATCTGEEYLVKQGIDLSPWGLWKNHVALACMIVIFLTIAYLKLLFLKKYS
Chain of Apoptosis regulator Bcl-2 (Homo sapiens) (P10415 whole entry, looked up): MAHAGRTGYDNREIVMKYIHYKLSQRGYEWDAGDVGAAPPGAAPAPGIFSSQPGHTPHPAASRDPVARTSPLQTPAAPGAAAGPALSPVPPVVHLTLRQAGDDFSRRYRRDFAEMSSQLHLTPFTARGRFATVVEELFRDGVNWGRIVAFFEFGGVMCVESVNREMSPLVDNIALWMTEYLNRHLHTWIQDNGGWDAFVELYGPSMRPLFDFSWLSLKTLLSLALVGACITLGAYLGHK

O=C(O)c1[nH]n(-c2ccc(S(=O)(=O)O)cc2)c(=O)c1N=Nc1ccc(S(=O)(=O)O)cc1
not listed: [17]
inactive: all other assays above

CC(C)COC(=O)CCCCC(=O)OCC(C)C
not listed: [14] | [15]
inactive: all other assays above

CSc1ccc(Oc2ccc(S(N)(=O)=O)cc2CN(C)C)cc1C
active: [5] 81.5 µM | [6] 84.6 µM | [13] 75 µM
not listed: [15] | [17]
inactive: all other assays above

COc1ccc(OC(F)(F)F)cc1CN[C@H]1CCCN[C@H]1c1ccccc1
active: [2] 76.3 µM | [3] 83.7 µM | [7] 82.9 µM | [9] 95.6 µM | [10] 64.3 µM | [12] 79.3 µM | [13] 9.61 µM | BCL2L11 (gene 10018) 84.5 µM | Caspase-3 (Homo sapiens) 81.8 µM
not listed: [17]
inactive: all other assays above

CC(C)OC(=O)C(C)(C)Oc1ccc(C(=O)c2ccc(Cl)cc2)cc1
active: [1] 53.6 nM | [14] 43.2 nM | [16] 42.2 nM
not listed: [15] | [17]
inactive: all other assays above
